# From PubChem BioAssay (NCATS)
# Inconclusive results are not listed. A number with no mark means an inactive call. Calls follow the shape of the dose curve; as a rule, active = well fitted inhibition curve with a large enough effect; inconclusive = small, poorly fitted or top-dose-only effect; inactive = flat fitted curve, though single readings scatter.
# Test: qHTS profiling for inhibitors of Plasmodium falciparum proliferation (AID 504749);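 also: 0% = DMSO vehicle and full inhibition = artemisinin control; nearly all actives have a fitted effect of over 60% in size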
# Conditions: P. falciparum in erythrocytes, SYBR Green DNA, 72 h, at 28.7 µM (top of the series)
# Method in brief: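 Each compound contacts P. falciparum-infected red blood cells for 72 h at 37 C; lysis buffer (Tris, EDTA, saponin, Triton X, SYBR Green I) is added and fluorescence measured next morning; values normalized to controls.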
Compound,"activity, negative = inhibition (parasite line A) [%]","activity, negative = inhibition (parasite line B) [%]"
O=S(=O)(O)c1ccc2nc(-c3ccccc3)[nH]c2c1,7.74,3.12
Nc1ncnc2nc[nH]c12,-12.9,-6.26
